# CYP2C19 act = human CYP2C19 activators, primary screen, biochemical, luminescence; Cytochrome P450 2C19 (Homo sapiens), P33261; recombinant CYP2C19, luciferin-H EGE luminescence; active compounds read high; 0 = fully inhibited enzyme, 1 = untreated enzyme; activation factor at 5 µM; 96,000 tested, under 10 active;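 active = activation factor of at least 2 at 5 µM in the primary screen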
# Target sequence (P33261 whole entry, looked up): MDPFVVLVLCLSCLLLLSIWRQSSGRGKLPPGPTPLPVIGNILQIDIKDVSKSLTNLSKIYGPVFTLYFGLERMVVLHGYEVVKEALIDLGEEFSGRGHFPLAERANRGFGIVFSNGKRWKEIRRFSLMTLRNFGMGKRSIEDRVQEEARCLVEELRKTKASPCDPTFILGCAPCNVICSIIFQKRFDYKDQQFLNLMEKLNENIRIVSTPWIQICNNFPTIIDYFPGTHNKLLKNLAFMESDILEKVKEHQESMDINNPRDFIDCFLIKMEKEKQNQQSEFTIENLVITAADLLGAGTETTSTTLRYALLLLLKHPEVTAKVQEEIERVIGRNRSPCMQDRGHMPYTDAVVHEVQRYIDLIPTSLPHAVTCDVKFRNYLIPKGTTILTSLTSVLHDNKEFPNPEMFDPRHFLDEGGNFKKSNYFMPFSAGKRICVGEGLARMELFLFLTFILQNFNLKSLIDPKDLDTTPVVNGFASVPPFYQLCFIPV
# EphB4 ephrin blk = EphB4-ephrin-B2 interaction antagonists, primary screen, biochemical, TNYL-RAW peptide probe, fluorescence polarization | Ephrin type-B receptor 4 (Homo sapiens), P54760 | EphB4 LBD / TNYL-RAW-Alexa532 peptide | inhibition, % at 7 µM | 97,000 tested, 0.15% active | AID 720, 2007;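 active = inhibition above the screen-wide mean inhibition plus 3 SD, cut at about 15% in these data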
# CYP2C19 inhib = blockers of cytochrome P450 2C19 activity – biochemical, luminescence, ADME assay, primary screen; P33261; CYP2C19 Supersomes, luciferin-H EGE luminescence, 30 min; inhibition, % at 5 µM; 96,000 tested, 21% active;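 active = CYP2C19 inhibition above a set limit at 5 µM in the primary screen, cut at about 50% in these data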
# CYP2C9 activ = human CYP2C9 activators, primary screen, biochemical, luminescence. Cytochrome P450 2C9 (Homo sapiens), P11712. 96,000 tested, 1.4% active. recombinant CYP2C9, luciferin-H conversion; active compounds read high; factor 1 = untreated enzyme, 0 = blocked. activation factor at 5 µM. AID 1024, 2008;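 active = activation factor of 2 or more for CYP2C9 at a 5 µM dose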
# CYP2C9 inh = blockers of cytochrome P450 2C9 activity – biochemical, luminescence, ADME assay, primary screen; inhibition, % at 5 µM; AID 777, 2007; P11712; CYP2C9 Supersomes, luciferin-H conversion; 96,000 tested, 20% active;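 active = blocking of liver enzyme CYP2C9 beyond about 50% at 5 µM, limit read from the data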
# Numbers stand for hits; 0 = inactive; - = no result shown. Only some compounds are listed: those with a hit (about 27% of all), similar ones and a draw of the others.
SMILES,CYP2C19 act,EphB4 ephrin blk,CYP2C19 inhib,CYP2C9 activ,CYP2C9 inh
Cc1cc(C)cc(N(CCC#N)C(=O)CSc2nc3nc(C)cc(C)n3n2)c1,0,0,0,0,0
CCCS(=O)(=O)N1CCC(C(=O)NCCN2CCCC2)CC1,0,0,0,0,0
CCn1c(/C=C/c2ccccc2)nc2ccccc21,0,0,0,2.6,0
CCOC(=O)Cc1csc(SC(C)C(=O)Nc2ccc(NC(C)=O)cc2)n1 (stereo unspecified),0,0,68.5,0,90.7
CCN(CC)S(=O)(=O)c1ccc2c(c1)nc(CCC(=O)OCc1c(C)noc1C)n2C,0,0,0,0,0
CNc1cc(C(F)(F)F)nc(-c2ccccn2)n1,0,0,0,0,0
CSc1ccccc1NC(=O)CSc1nnnn1-c1ccccc1SC,0,0,0,3.1,0
CCCOC(=O)c1ccc(NC(=O)COC)cc1,0,0,0,0,0
CCS(=O)(=O)Nc1cccc(C2=NN(S(=O)(=O)c3ccccc3)C(c3cccs3)C2)c1 (stereo unspecified),0,0,50,0,67
O=C1CC(N2CCC(O)(c3ccc(Cl)cc3)CC2)C(=O)N1Cc1ccc(N2CCCC2=O)cc1 (stereo unspecified),0,0,80.4,0,0
CCN(CC)S(=O)(=O)c1ccc(NC(=O)COC(=O)c2ccc(Br)o2)cc1,0,0,0,0,67
NC(=O)c1ccccc1NS(=O)(=O)Cc1ccccc1,0,0,0,4,0
O=C(Nc1ccccc1C(F)(F)F)NC1CCCCCCC1,0,0,0,0,0
Cc1nc(N2CCN(c3ccccc3)CC2)nc2c1C(=O)CC(c1ccccc1)C2 (stereo unspecified),0,0,0,0,83
O=C(Cn1nnc(-c2ccccc2Cl)n1)N/N=C/c1ccc2c(c1)OCO2,0,0,0,0,0
Cc1cc(Cl)c(S(=O)(=O)Nc2ccc3c(c2)OCO3)cc1OCC(N)=O,0,0,90,0,62
CS(=O)(=O)c1ccc(Sc2nc3ccccc3[nH]2)c([N+](=O)[O-])c1,0,0,91,0,79
O=C(O)c1ccc(Sc2nnc(-c3cccc(Br)c3)o2)c([N+](=O)[O-])c1,0,0,0,0,66.4
C=CCC(CC=C)(NC(=O)c1ccccc1)c1ccccc1,0,0,0,0,0
O=C(COC(=O)c1ccncc1)Nc1cc(Cl)ccc1Cl,0,0,66.3,0,90.2
Cc1ccc(Cn2c(NS(=O)(=O)c3ccccc3)nc3ccccc32)cc1,0,0,0,0,63.6
COc1ccc(C(=O)NCC(=O)n2nc(C)cc2C)cc1OC,0,0,0,2,0
O=C(NC1CCCC1)C1CCCN1S(=O)(=O)c1cccc2cccnc12 (stereo unspecified),0,0,59,0,0
COc1cccc(CNc2nc3nc(C)cc(=O)n3[nH]2)c1,0,0,0,0,0
Cc1ccn2c(C(=O)CSc3ccc(Cl)cc3)c(C)nc2c1,0,0,0,0,0
SMILES,CYP2C19 act,EphB4 ephrin blk,CYP2C19 inhib,CYP2C9 activ,CYP2C9 inh
COc1ccc(CCNC(=O)c2ccc(Cl)cc2)cc1,0,0,0,0,0
CCOC(=O)c1cccnc1SC(CC)C(=O)N1CCOCC1 (stereo unspecified),0,0,0,0,0
CCOC(=O)CSc1nc2ccc(C)cc2cc1C#N,0,0,0,0,0
Cc1ccc(CNc2nc(N)c([N+](=O)[O-])c(Nc3ccc(F)cc3)n2)cc1,0,0,0,0,0
C/C(=N/NC(=O)c1cccc(C)c1)c1c(O)cc(C)oc1=O,-,0,-,-,-
COc1c(C)cc(Br)cc1C(=O)Nc1ccc(N2CCN(S(C)(=O)=O)CC2)cc1,0,0,0,0,0
CC1=Nc2ccccc2/C1=C\c1nc(-c2ccc(C(F)(F)F)cc2)oc1O,0,25,0,0,0
Cc1nc(SC(C(=O)c2ccccc2)c2ccccc2)n[nH]1 (stereo unspecified),0,0,78,0,0
COc1ccccc1-n1cnc2cc(NC(C)=O)ccc21,0,0,0,0,0
COCCn1c(SC)nnc1-c1c[nH]c2ccccc12,0,0,52,0,0
COc1ccc(CCNC(=O)c2ccc(=O)[nH]n2)cc1OC,0,0,0,0,0
COc1ccc(-c2nnc(SCC(=O)N3CCOCC3)o2)cc1,0,0,0,0,0
CC1CCc2cc(F)ccc2N1C(=O)CSc1nnc2c3ccccc3n(C)c2n1 (stereo unspecified),0,0,0,0,55
Cc1csc(NC(=O)CSc2nnc(-c3ccc(Cl)cc3)n2N)n1,0,0,0,0,0
COC(=O)CNC(=O)c1c(-c2ccccc2Cl)noc1C,0,0,0,0,0
CC(C)N(Cc1ccccc1)S(=O)(=O)N(C)C,0,0,77,0,0
N#Cc1c(C(F)(F)F)cc(-c2ccccc2)nc1SCc1nc(N)nc(N2CCOCC2)n1,0,-,81.2,0,79.5
FC(F)C(F)(F)C(F)(F)C(F)(F)c1cc(-c2ccccc2)n[nH]1,0,-,85,0,76
O=C(Nc1ccc(Cl)cc1)C(c1ccccc1)N(CCO)CCO (stereo unspecified),0,0,63,0,66
Cc1ccc(-c2csc(=S)n2CC(=O)OCC(=O)NC(C)C(C)C)cc1 (stereo unspecified),0,0,0,0,69
CCCCCOc1ccc2oc(=O)c3c(c2c1)CCCN3C(=O)CN1CCCC(C(=O)OCC)C1 (stereo unspecified),0,0,76,0,94
CC1=C(C(=O)Nc2ccc(C)cc2C)C(c2ccc([N+](=O)[O-])cc2)n2ncnc2N1 (stereo unspecified),0,0,0,0,0
CN1C(=O)C(O)(CC(=O)c2ccc(F)cc2)c2cc(Br)ccc21 (stereo unspecified),0,-,79.2,0,0
Cc1ccc(CNc2oc(-c3ccco3)nc2C#N)cc1,-,0,-,-,-
O=C(O)CCC(=O)Nc1ccccc1N1CCOCC1,0,0,0,0,0
Cc1ccccc1OCC(=O)NC1=NCCS1,0,0,51,0,0
CCc1ccc(OCCCC(=O)O)c(Br)c1,0,0,0,0,0
CS(=O)(=O)N1N=C(c2ccc3nccnc3c2)CC1c1ccccc1 (stereo unspecified),0,0,0,0,0
Nc1nonc1-c1noc(CCCN2C(=O)c3ccccc3C2=O)n1,0,0,57,0,0
CCN1C(=O)/C(=C2/C=CC=CN2C)OC1=S,0,0,0,0,0

# Screening results from PubChem BioAssay.
